# Test results: PubChem BioAssay (Tox21)
# Values without a mark were called inactive. Inconclusive results are not listed. A call without a number means that no potency is given here. The source made the active and inactive calls. Calls follow the shape of the full dose curve.
# What was measured:
# [1] = molecular target: Acetylcholinesterase (Homo sapiens) (UniProt P22303); assay: Acetylcholinesterase (AChE) small molecule antagonists: enzyme-based qHTS assay (AID 1347397); conditions: Potency: AChE enzyme activity inhibition; outcome: AChE enzyme activity inhibition; also: nearly all actives have a fitted effect of over 55% in size; also: potency is read from the fitted curve at half-maximal effect
# Procedure, shortened: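 First, recombinant human AChE (50 mU/mL as dispensed) received test compound or DMSO. Second, plates stood 30 min at room temperature. Third, DTNB and acetylthiocholine were added, followed by 10 min at room temperature and colorimetric detection.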
# [2] = molecular target: Acetylcholinesterase (Homo sapiens) (UniProt P22303); assay: Acetylcholinesterase (AChE) small molecule antagonists: fluorescence cell-based qHTS assay (AID 1347398); conditions: Potency: AChE activity; outcome: AChE activity; also: nearly all actives have a fitted effect of over 50% in size; also: potency is read from the fitted curve at half-maximal effect
# Procedure, shortened: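 Homogeneous quantitative HTS format. SH-SY5Y cells seeded at 2,000 per well settle overnight at 37 C. Compound pretreatment runs 30 min (37 C, 5% CO2); substrate/probe mix then reacts 40 min at RT before reading 490/520 nm.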
# [3] = molecular target: Acetylcholinesterase (Homo sapiens) (UniProt P22303); assay: Acetylcholinesterase (AChE) small molecule antagonists: enzyme-based qHTS assay with human liver microsomes (AID 1347399); conditions: Potency: qHTS inhibition; outcome: qHTS inhibition; also: nearly all actives have a fitted effect of over 60% in size
# Procedure, shortened: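 Recombinant human AChE (50 mU/mL in the enzyme mix) and human liver microsomes (0.25 mg/mL final) were preincubated with compound and NADPH (0.25 mg/mL final) for 30 min at 37 C. Acetylthiocholine/DTNB was then added; thiocholine was read colorimetrically after 10 min at room temperature.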
# Chain of Acetylcholinesterase (Homo sapiens) (P22303 whole entry, looked up): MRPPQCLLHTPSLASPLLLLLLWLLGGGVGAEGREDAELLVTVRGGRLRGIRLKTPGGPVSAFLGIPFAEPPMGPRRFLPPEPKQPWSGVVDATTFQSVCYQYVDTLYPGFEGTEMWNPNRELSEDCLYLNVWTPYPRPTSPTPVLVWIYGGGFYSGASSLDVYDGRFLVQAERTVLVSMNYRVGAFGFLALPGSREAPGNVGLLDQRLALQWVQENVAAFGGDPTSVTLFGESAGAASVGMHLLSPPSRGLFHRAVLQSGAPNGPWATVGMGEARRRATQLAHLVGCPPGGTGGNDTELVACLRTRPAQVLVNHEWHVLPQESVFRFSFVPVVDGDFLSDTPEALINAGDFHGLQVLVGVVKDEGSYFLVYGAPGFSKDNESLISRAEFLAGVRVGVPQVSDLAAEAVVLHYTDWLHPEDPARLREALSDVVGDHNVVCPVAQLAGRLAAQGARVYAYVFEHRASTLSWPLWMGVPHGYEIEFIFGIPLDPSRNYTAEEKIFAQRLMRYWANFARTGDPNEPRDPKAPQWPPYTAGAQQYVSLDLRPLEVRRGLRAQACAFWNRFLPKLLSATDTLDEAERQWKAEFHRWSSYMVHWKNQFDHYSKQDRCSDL
smiles,measurement,setting,value
OCCC1CCCCN1 (centres undefined),Potency,[1],inactive
same,Potency,[2],inactive
same,Potency,[3],inactive
CCCOC(=O)c1ccc(N)cc1,Potency,[1],inactive
same,Potency,[2],inactive
same,Potency,[3],inactive
Clc1nnc(Cl)c2ccccc12,Potency,[1],inactive
same,Potency,[2],inactive
same,Potency,[3],inactive
C/C=C1\C(=O)C[C@H]2[C@@H]3CCC4=CC(=O)CC[C@]4(C)[C@H]3CC[C@]12C,Potency,[1],inactive
same,Potency,[2],inactive
same,Potency,[3],inactive
CCOC(=O)C(C)O (centres undefined),Potency,[1],inactive
same,Potency,[2],inactive
same,Potency,[3],inactive
C=CCOCC(O)CS(=O)(=O)O (centres undefined),Potency,[1],inactive
same,Potency,[2],inactive
same,Potency,[3],inactive
N=C(N)c1ccc(OCCCOc2ccc(C(=N)N)cc2)cc1,Potency,[1],inactive
same,Potency,[2],inactive
same,Potency,[3],inactive
CC(=O)S[C@@H]1CC2=CC(=O)CC[C@]2(C)[C@H]2CC[C@@]3(C)[C@@H](CC[C@@]34CCC(=O)O4)[C@H]12,Potency,[1],inactive
same,Potency,[2],inactive
same,Potency,[3],inactive
CCCCCCCC[N+](CCCCCCCC)(CCCCCCCC)CCCCCCCC,Potency,[1],39.8 µM (active)
same,Potency,[2],70.9 µM (active)
same,Potency,[3],inactive
Nc1ccc(Oc2ccc(N)c(N)c2)cc1,Potency,[1],inactive
same,Potency,[2],inactive
same,Potency,[3],inactive
O=C1CC2(CCCC2)CC(=O)N1,Potency,[1],inactive
same,Potency,[2],inactive
same,Potency,[3],inactive
CC(C)(C)c1nnc(NS(=O)(=O)c2ccc(N)cc2)s1,Potency,[1],inactive
same,Potency,[2],inactive
same,Potency,[3],inactive
Cc1oncc1C(=O)Nc1ccc(C(F)(F)F)cc1,Potency,[1],inactive
same,Potency,[2],inactive
same,Potency,[3],inactive
CC(=O)OCC(=O)Nc1cc(C#N)cc(NC(=O)COC(C)=O)c1Cl,Potency,[1],inactive
same,Potency,[2],inactive
same,Potency,[3],inactive
CCCCNc1ccc(C(=O)OCCN(CC)CC)cc1,Potency,[1],30.9 µM (active)
same,Potency,[2],2.45 µM (active)
same,Potency,[3],inactive
O=c1[nH]c(=O)n([C@H]2O[C@H](CO)[C@@H](O)[C@@H]2O)cc1/C=C\Br,Potency,[1],inactive
same,Potency,[2],inactive
same,Potency,[3],inactive
CCCCCC(=O)CC,Potency,[1],inactive
same,Potency,[2],inactive
same,Potency,[3],inactive
COC(=O)CC(C)=O,Potency,[1],inactive
same,Potency,[2],inactive
same,Potency,[3],inactive
Clc1cccnc1,Potency,[1],inactive
same,Potency,[2],inactive
same,Potency,[3],inactive
O=C1c2ccccc2C(=O)c2c(Cl)cccc21,Potency,[1],inactive
same,Potency,[2],inactive
same,Potency,[3],inactive
CCC(C)OC(C)CC (centres undefined),Potency,[1],inactive
same,Potency,[2],inactive
same,Potency,[3],inactive
Nc1ccc(F)cc1F,Potency,[1],inactive
same,Potency,[2],inactive
same,Potency,[3],inactive
CCC(CN)=C(c1ccccc1)c1ccccc1,Potency,[1],inactive
same,Potency,[2],inactive
same,Potency,[3],inactive
CC1CCN(CCCC(=O)c2ccc(F)cc2)CC1,Potency,[1],inactive
same,Potency,[2],inactive
same,Potency,[3],inactive
COc1ccc([C@@H]2Sc3ccccc3NC(=O)[C@@H]2O)cc1,Potency,[1],inactive
same,Potency,[2],inactive
same,Potency,[3],inactive
CC1OCCC1=O (centres undefined),Potency,[1],inactive
same,Potency,[2],inactive
same,Potency,[3],inactive
C[C@H](N)C(=O)N[C@@H](C)C(=O)NC1[C@H]2CN(c3nc4c(cc3F)c(=O)c(C(=O)O)cn4-c3ccc(F)cc3F)C[C@@H]12 (some centres undefined),outcome,[1],inactive
same,outcome,[2],inactive
same,outcome,[3],inactive
CC[N+](CC)(CC)CCOc1ccc(/C=C/c2ccccc2)cc1,Potency,[1],inactive
same,Potency,[2],34.7 µM (active)
same,Potency,[3],inactive
CCCCCCOC(=O)CC(CC(=O)OCCCCCC)(OC(=O)CCC)C(=O)OCCCCCC,Potency,[1],inactive
same,Potency,[2],inactive
same,Potency,[3],inactive
CCCOC(=O)c1ccc(O)cc1,Potency,[1],inactive
same,Potency,[2],inactive
same,Potency,[3],inactive
O=C(OCC(COC(=O)c1cccnc1)(COC(=O)c1cccnc1)COC(=O)c1cccnc1)c1cccnc1,Potency,[1],inactive
same,Potency,[2],inactive
same,Potency,[3],inactive
CCCCCCCC[P+](CCCCCCCC)(CCCCCCCC)CCCCCCCC,Potency,[1],22.3 µM (active)
same,Potency,[2],62.9 µM (active)
same,Potency,[3],inactive
CN1[C@@H]2CC[C@H]1CC(OC(=O)C(O)c1ccccc1)C2 (some centres undefined),Potency,[1],inactive
same,Potency,[2],inactive
same,Potency,[3],inactive
CCCC[N+](C)(CCCC)CCCC,Potency,[1],inactive
same,Potency,[2],inactive
same,Potency,[3],inactive
[O-][n+]1cccc(/C(Cl)=N/OC[C@@H](O)CN2CCCCC2)c1,Potency,[1],inactive
same,Potency,[2],inactive
same,Potency,[3],inactive
CC(C(=O)O)c1ccc(C(=O)c2ccccc2)s1 (centres undefined),Potency,[1],inactive
same,Potency,[2],inactive
same,Potency,[3],inactive
NCCCCCCNCCCCCCN,Potency,[1],inactive
same,Potency,[2],39.3 µM (active)
same,Potency,[3],inactive
CCN1CCC[C@H]1CNC(=O)c1cc(S(N)(=O)=O)ccc1OC,Potency,[1],inactive
same,Potency,[2],inactive
same,Potency,[3],inactive
C=C(C)C(=O)NCCCN(C)C,Potency,[1],inactive
same,Potency,[2],inactive
same,Potency,[3],inactive
CC(C)(C)NCC(O)COc1cccc2c1C[C@H](O)[C@H](O)C2 (some centres undefined),Potency,[1],inactive
same,Potency,[2],inactive
same,Potency,[3],inactive
CC(=O)c1ccc2c(c1)N(CCCN1CCC(CCO)CC1)c1ccccc1S2,Potency,[1],inactive
same,Potency,[2],17.4 µM (active)
same,Potency,[3],inactive
CCCOC(=O)c1c(Cl)c(Cl)c(Cl)c(Cl)c1C(=O)OCCC,Potency,[1],inactive
same,Potency,[2],inactive
same,Potency,[3],inactive
Cc1nc2n(c(=O)c1CCN1CCC(c3noc4cc(F)ccc34)CC1)CCC[C@H]2O,"activity change, negative = inhibition",[1],-5.56% [at 23.6 µM]
same,"activity change, negative = inhibition",[2],-17.1% [at 23.8 µM]
same,"activity change, negative = inhibition",[3],-2.77% [at 23.6 µM]
